These results are taken from PubChem BioAssay (NCI).

This is part of a sample that, as a whole, favours compounds with a hit. Of some 83,000 tested, about 20% had one in any assay.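 Growth was measured after 48 h exposure to one concentration of compound in 96-well plates. Values under 10 count as active.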 A number with no mark means an inactive call. Calls of active or inactive are those of the source.

Some test systems named below: HCT-15 colon; HT29 colon; SNB-75 CNS; SNB-19 CNS; U251 CNS; PC-3 prostate; SK-MEL-5 melanoma; UACC-62 melanoma; SK-MEL-28 melanoma; LOX IMVI melanoma.
What all share (assay): NCI-60 one-dose screen, 48 h (100 = growth as untreated, 0 = no growth, -100 = all killed)
Common to all, as to conditions: 10 µM unless noted

`Cc1cccc(C[C@H](NC(=O)Nc2ccc(Cl)cc2F)C(=O)N[C@@H]2C(=O)N3C[C@H](O)C[C@H]3C(=O)N3CCCC[C@H]3C(=O)N[C@@H](C)C(=O)N3C[C@H](C)C[C@H]3C(=O)O[C@H]2C)c1`: the growth in the test with HCT-15 colon is 27.9%; in the test on HT29 colon, -10.5% (active); in the test on SNB-75 CNS, 4.64% (active); in the test with SNB-19 CNS it was 16.2%; with U251 CNS it was 16.4%; in the test with PC-3 prostate, 7.99% (active). Further, the growth with SK-MEL-5 melanoma was -70.4% (active); in the test with UACC-62 melanoma it was -26.1% (active); in the test on SK-MEL-28 melanoma, 0.552% (active).
Regarding `N#C/C(C(=O)c1ccccc1)=C1/C(=O)Nc2ccc(Br)cc21`, the growth is 107% in the test with HCT-15 colon; 113% in the test on HT29 colon; 70.5% in the test on SNB-75 CNS; 98.6% in the test on SNB-19 CNS; 106% with U251 CNS; 96.4% in the test with PC-3 prostate. The growth was 95.5% with SK-MEL-5 melanoma, 92.5% in the test on UACC-62 melanoma and 105% with SK-MEL-28 melanoma.
With `C=C(C)[C@@H]1CC[C@]2(COCCC#N)CC[C@]3(C)[C@H](CC[C@@H]4[C@@](C)(CCCNCCC#N)[C@H](C(=C)C)CC[C@]43C)[C@@H]12`, the growth is 35.7% [100 µM] in the test with HCT-15 colon; 2.94% [100 µM] (active) in the test with HT29 colon; 40.8% [100 µM] in the test with SNB-75 CNS; 59% [100 µM] in the test on SNB-19 CNS; 5.95% [100 µM] (active) in the test with U251 CNS; 20.1% [100 µM] in the test on PC-3 prostate. In addition, the growth in the test with SK-MEL-5 melanoma was 2.58% [100 µM] (active); with UACC-62 melanoma, 29.8% [100 µM]; in the test with LOX IMVI melanoma it was -74.4% [100 µM] (active); in the test with SK-MEL-28 melanoma, -37.3% [100 µM] (active).
Take `Nc1nc(SCc2cccc([N+](=O)[O-])c2)c2[nH]cnc2n1`: the growth with HCT-15 colon was 95.1%; with HT29 colon it was 98.4%; in the test with SNB-75 CNS, 89.5%; with SNB-19 CNS it was 91.7%; with U251 CNS, 95%; in the test with PC-3 prostate, 92.3%. Moreover, the growth in the test on SK-MEL-5 melanoma was 98%; with UACC-62 melanoma, 91.3%; with LOX IMVI melanoma it was 77.9%; with SK-MEL-28 melanoma, 106%.
In the case of `CC1Cc2c(ncnc2-n2cnc3ccccc32)N(C)c2ccccc21` (stereo not drawn), the growth in the test on HCT-15 colon is 21.6%; in the test on HT29 colon, 0.852% (active); with SNB-75 CNS, 43%; with SNB-19 CNS it was 31.5%; with U251 CNS, 23.7%; with PC-3 prostate, 25.6%. In addition, the growth in the test with SK-MEL-5 melanoma was 20.8%; with UACC-62 melanoma, 30.9%; in the test on SK-MEL-28 melanoma it was 70.4%.
Regarding `O=C(N/N=C/c1ccc([N+](=O)[O-])cc1)c1ccc(Br)o1`, the growth in the test with HCT-15 colon was 94.5%; in the test with HT29 colon, 106%; in the test on SNB-75 CNS, 105%; in the test with SNB-19 CNS it was 90.2%; in the test on U251 CNS, 101%; in the test with PC-3 prostate, 87.1%. Further, the growth in the test on SK-MEL-5 melanoma was 95.8%; in the test with UACC-62 melanoma, 99.6%; in the test on LOX IMVI melanoma, 98%; with SK-MEL-28 melanoma, 110%.
For `CCN(CC)CCCOc1ccc2c(c1)O/C(=C\c1cccc(OC)c1)C2=O`, the growth was 53.5% in the test on HCT-15 colon; 50.2% in the test with HT29 colon; 71.8% with SNB-75 CNS; 92.6% in the test on SNB-19 CNS; 76.7% with U251 CNS; 94.6% in the test with PC-3 prostate. For the same compound, the growth was 91.2% with SK-MEL-5 melanoma, 95.6% in the test with UACC-62 melanoma, 70.7% in the test with LOX IMVI melanoma and 101% with SK-MEL-28 melanoma.
Consider `COc1cc2c(cc1OC(C)=O)C(=O)CCCC2`, for which the growth is 83% in the test on HCT-15 colon; 96.5% in the test on HT29 colon; 54.2% with SNB-75 CNS; 109% with SNB-19 CNS; 94.4% with U251 CNS; 87.5% in the test on PC-3 prostate. For the same compound, the results for the growth with SK-MEL-5 melanoma, in the test with UACC-62 melanoma and in the test with SK-MEL-28 melanoma were 90.1%, 105% and 95.2%, respectively.
`O=C(Nc1cccc(C2=NCCN2)c1)c1cccc(C(=O)Nc2cccc(C3=NCCN3)c2)c1`: the growth in the test with HCT-15 colon is 97.6%; in the test on HT29 colon it was 110%; with SNB-75 CNS it was 86.2%; in the test with SNB-19 CNS, 98%; with U251 CNS, 101%; in the test with PC-3 prostate it was 99%. Further, the growth is 99.1% in the test on SK-MEL-5 melanoma, 94.3% with UACC-62 melanoma, 91.4% with LOX IMVI melanoma and 102% in the test with SK-MEL-28 melanoma.
On to `CCN(CC)CCCNCc1cc(-c2ccccc2)nc2ccccc12`, for which the growth with HCT-15 colon is 15.3%; in the test with HT29 colon it was 55.1%; in the test with SNB-75 CNS, 73.6%; with SNB-19 CNS it was 82.5%; in the test on U251 CNS, 21.5%; in the test on PC-3 prostate, 75%. In addition, the growth was 69.6% in the test on SK-MEL-5 melanoma, 95.6% in the test on UACC-62 melanoma and 92.7% in the test with SK-MEL-28 melanoma.
Regarding `CCCCCn1c(C)cc(/C=C\c2ccc3cc(C)ccc3[n+]2C)c1C`, the growth is -12% (active) with HCT-15 colon; -61.8% (active) with HT29 colon; -94.4% (active) with SNB-75 CNS; -89.8% (active) in the test on SNB-19 CNS; -93.9% (active) in the test on U251 CNS; -47.9% (active) in the test with PC-3 prostate. In addition, the growth was -95.7% (active) with SK-MEL-5 melanoma, -89.8% (active) in the test on UACC-62 melanoma, -72.4% (active) in the test with LOX IMVI melanoma and -87.1% (active) in the test with SK-MEL-28 melanoma.
Regarding `C=C(C)[C@@H]1CC[C@]2(C(N)=O)CC[C@]3(C)[C@H](CC[C@@H]4[C@@]5(C)C/C(=C/c6cccnc6)C(=O)C(C)(C)[C@@H]5CC[C@]43C)[C@@H]12`, the growth in the test on HCT-15 colon is 14.9% [100 µM]; with HT29 colon it was -45.3% [100 µM] (active); with SNB-75 CNS, 40.6% [100 µM]; with SNB-19 CNS, 27.8% [100 µM]; in the test on U251 CNS it was 9.19% [100 µM] (active); with PC-3 prostate, 11.7% [100 µM]. Also, the growth in the test with SK-MEL-5 melanoma was -61.9% [100 µM] (active); in the test with UACC-62 melanoma, -1.04% [100 µM] (active); in the test with SK-MEL-28 melanoma, -8.42% [100 µM] (active).
As for `COc1ccc(-c2cc(-c3ccc(Cl)cc3)nc(SCCCCCCC(=O)NO)n2)cc1`, the growth with HCT-15 colon is 15.5%; in the test with HT29 colon, 10.8%; in the test on SNB-75 CNS it was 34.5%; with SNB-19 CNS, 35.9%; in the test on U251 CNS, 19%; in the test on PC-3 prostate it was 49.2%. The growth with SK-MEL-5 melanoma is -6.04% (active); in the test on UACC-62 melanoma, 14.9%; in the test with SK-MEL-28 melanoma, 57.6%.
